Consider 24 compounds from PubChem BioAssay (NCATS).

Assay [1] has as its target Cytochrome P450 3A4 (Homo sapiens) (UniProt P08684). Description: qHTS Assay for Inhibitors and Substrates of Cytochrome P450 3A4 (AID 884). Further: potency means the concentration at half of the fitted maximal effect; nearly all actives have a fitted effect of over 50% in size. Summed up: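 Luminescent readout of luciferin produced by CYP3A4 (20 nM) dealkylation of Luciferin-PPXE, 25 uM (its KM). NADPH-driven reaction ran 60 min at RT after 10 min compound preincubation; data scaled to 57 uM ketoconazole as 100% inhibition.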
A general note: In qHTS, concentration-response curves come from the screen itself.

Assay [2] shares this target. Description: qHTS Assay for Activators of Cytochrome P450 3A4 (AID 885). Further: nearly all actives have a fitted effect of over 65% in size. Summed up:
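Activators are scored by enhanced luminescence from CYP3A4 conversion of luciferin-PPXE (25uM, equal to KM) to luciferin, after 60 min at RT with an NADPH-regenerating system.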

The structures appear in SMILES notation. Values joined by “and” are separate entries in the source; they are usually repeats but may differ in a detail not shown here. Equal entries are not always repeated. A number with no mark means an inactive call. Results filed as inconclusive are left out. Active and inactive are the calls of the source. The call rests on the fitted dose curve; in most records, active means well fitted curve in the direction sought with a large enough effect; inconclusive means small, poorly fitted or top-dose-only effect, or another doubt; inactive means no such curve, though single readings can be large; an effect the other way counts as inactive or inconclusive.

Cytochrome P450 3A4 (Homo sapiens), sequence (P08684 whole entry, looked up): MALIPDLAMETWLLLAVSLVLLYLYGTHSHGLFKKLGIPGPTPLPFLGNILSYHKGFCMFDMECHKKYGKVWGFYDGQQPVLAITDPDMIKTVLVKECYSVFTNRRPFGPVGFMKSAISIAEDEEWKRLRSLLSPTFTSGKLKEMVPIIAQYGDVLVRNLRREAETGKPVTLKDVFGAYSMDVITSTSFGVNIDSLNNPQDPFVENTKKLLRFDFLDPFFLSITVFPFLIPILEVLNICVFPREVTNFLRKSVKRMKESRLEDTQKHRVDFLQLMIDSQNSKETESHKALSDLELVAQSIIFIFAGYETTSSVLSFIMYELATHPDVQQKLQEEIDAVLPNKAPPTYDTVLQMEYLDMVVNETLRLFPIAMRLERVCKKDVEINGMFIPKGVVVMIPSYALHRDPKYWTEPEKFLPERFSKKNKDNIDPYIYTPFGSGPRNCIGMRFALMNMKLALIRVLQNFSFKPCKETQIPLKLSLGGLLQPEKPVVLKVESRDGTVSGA

`COC(=O)C/C=C\[C@@H](C)[C@@H](/C=N\O[C@@H](C)c1cn([C@H](CO)Cc2ccccc2)nn1)OC`: the Potency in assay [1] was 3.98 µM (active). For the same compound, the activity change, positive = activation in assay [2] was -56.1% [at 11.4 µM] and -71.3% [at 11.4 µM].

With `COCCN=C1OC(=O)N2C(=O)C3=C4C(C[C@H]5C(=O)N(c6ccccc6)C(=O)[C@H]5[C@H]4[C@@]12Cc1ccccc1)[C@H]1C(=O)N(c2ccccc2)C(=O)[C@H]1[C@H]3C` (stereo partly drawn), in assay [1], the Potency is 5.01 µM (active). Besides, the Potency entry in assay [2] is “inactive”.

With `COC(=O)[C@@H]1C[C@@H]2CC[C@@H](O)C[C@@H]2N1Cc1ccc(OC)cc1`, the Potency in assay [1] is 15.8 µM (active). The Potency entry in assay [2] was “inactive”.

Regarding `C/C(CCN1CCCc2nc(C)c(C)cc21)=N\O[C@@H](C)CN1CCCCc2nc(C)c(C)cc21`, in assay [1], the Potency was 3.98 µM (active). Also, in assay [2], the activity change, positive = activation was -69.7% [at 11.4 µM].

On to `COC(=O)c1cccc(C23CC4(C2)[C@H](CN(C)[C@@H]4c2ccccc2)C3c2ccc(C(F)(F)F)cc2)c1` (stereo partly drawn), for which, in assay [1], the Potency was 12.6 µM (active). Besides, the Potency result in assay [2] was “inactive”.

As for `CCc1cc(C(C)=O)c(O)cc1OCCCCCC(C)(C)c1nn[nH]n1`, in assay [1], the Potency is 10 µM (active). In assay [2], the Potency result was “inactive”.

On to `Cc1c(C(=O)NC2CCCCC2)sc2nc3ccc(N)cc3n12`, for which the Potency in assay [1] is 1.58 µM (active). In assay [2], the Potency entry is “inactive”.

With `O=C1C(Cl)=C(NC2CCc3ccccc32)C(=O)c2ncccc21` (stereo not drawn), in assay [1], the Potency was 1.58 µM (active). Moreover, in assay [2], the Potency result was “inactive”.

For `COC(=O)c1ccc(C(NC(=O)OCc2ccccc2)/C(C)=C/[C@@H](C)C(=O)N(C)Cc2cccnc2)cc1` (stereo partly drawn), in assay [1], the Potency is 0.794 µM (active). Also, the Potency entry in assay [2] was “inactive”.

`CN1C[C@@H]2C(c3ccc(C(F)(F)F)cc3)C3(c4cccnc4)CC2(C3)[C@H]1c1ccccc1` (stereo partly drawn): the Potency in assay [1] is 7.94 µM (active). Besides, the Potency result in assay [2] was “inactive”.

In the case of `C[C@]1(C(=O)NCCCNc2ncc(C(F)(F)F)cc2Cl)C=C[C@@H](Cc2ccccc2)N1C(=O)c1ccccc1`, the Potency in assay [1] is 3.16 µM (active). Also, in assay [2], the Potency result is “inactive”.

Regarding `CCC1=C2CC[C@H]3C(=O)N(CC(=O)OC)C(=O)[C@H]3[C@H]2[C@@]2(Cc3ccccc3)C(=NCCc3c[nH]c4ccccc34)OC(=O)N2C1=O`, the Potency in assay [1] is 1.26 µM (active). In assay [2], the Potency result is “inactive”.

As to `CCC1=C(OC(=O)N(CC)CC)N2C(=O)OC(=NCC(=O)OC)[C@]2(Cc2ccccc2)[C@H]2C1=CC[C@H]1C(=O)N(CC(=O)OC)C(=O)[C@H]12`, the Potency in assay [1] was 5.01 µM (active). Moreover, in assay [2], the Potency entry was “inactive”.

As for `CCC1=C(OC(=O)N(CC)CC)N2C(=O)OC(=NCCOC)[C@]2(Cc2ccccc2)[C@H]2C1=CC[C@H]1C(=O)N(CC(=O)OC)C(=O)[C@H]12`, the Potency in assay [1] is 6.31 µM (active). In assay [2], the Potency entry was “inactive”.

Regarding `CCC1=C(OC(=O)N(CC)CC)N2C(=O)OC(=NCc3ccccc3)[C@]2(C)[C@H]2C1=CC[C@H]1C(=O)NC(=O)[C@H]12`, the Potency in assay [1] was 5.01 µM (active). For the same compound, the Potency result in assay [2] was “inactive”.

For the compound `C/C(CCC(=O)OC[C@@H]1O[C@H](C#Cc2ccccc2)C=C[C@@H]1Oc1ccc(C)cc1)=N/OC[C@@H](O)COCc1ccco1`, the Potency in assay [1] was 3.16 µM (active). In addition, the activity change, positive = activation in assay [2] was -90.6% [at 11.4 µM].

Consider `CC(=O)OC[C@@H]1O[C@H](C/C=N\O[C@@H](C)c2cc(-c3c(C)cc(C)cc3C)no2)C=C[C@@H]1OC(C)=O`, for which the Potency in assay [1] is 3.16 µM (active). Also, in assay [2], the activity change, positive = activation is -77.7% [at 11.4 µM].

For the compound `C=CC[C@@H]1C=C[C@@H](O/N=C(/C)CCC(=O)OC[C@@H]2O[C@H](C#Cc3ccccc3)C=C[C@@H]2Oc2ccc(C)cc2)[C@@H](CO)O1`, the Potency in assay [1] is 5.01 µM (active). The activity change, positive = activation in assay [2] is -97.7% [at 11.4 µM].

`Clc1ccc(C2[C@H]3CN(CC4CCCCC4)[C@H](c4ccccc4)C34CC2(c2cccnc2)C4)cn1` (stereo partly drawn): in assay [1], the Potency is 3.98 µM (active). Moreover, the Potency entry in assay [2] is “inactive”.

`CCC1=C(OC(=O)N(CC)CC)N2C(=O)OC(=NCCc3c[nH]c4ccccc34)[C@]2(C)[C@H]2C1=CC[C@H]1C(=O)N(CC)C(=O)[C@H]12`: the Potency in assay [1] was 1.26 µM (active). The Potency result in assay [2] was “inactive”.

Regarding `CCC1=C2CC[C@H]3C(=O)N(C)C(=O)[C@H]3[C@H]2[C@@]2(Cc3ccccc3)C(=NCC3CC3)OC(=O)N2C1=O`, in assay [1], the Potency was 5.01 µM (active). The Potency entry in assay [2] is “inactive”.

`COC(=O)C/C=C\[C@@H](C)[C@@H](/C=N\O[C@@H](C)c1cn([C@H](CO)Cc2ccccc2)nn1)NS(=O)(=O)c1ccc(C)cc1`: the Potency in assay [1] is 3.98 µM (active) and 2 µM (active). Besides, in assay [2], the activity change, positive = activation was -101% [at 11.4 µM] and -92.7% [at 11.4 µM].

`CCC1=C(OC(=O)N(CC)CC)N2C(=O)OC(=NCc3ccccc3)[C@]2(C)[C@H]2C1=CC[C@H]1C(=O)N(c3ccccc3)C(=O)[C@H]12`: the Potency in assay [1] was 2.51 µM (active). Further, the Potency entry in assay [2] was “inactive”.

As for `Clc1ccc(C2[C@H]3CN(Cc4cccnc4)[C@H](c4ccccc4)C34CC2(c2ccccc2)C4)cn1` (stereo partly drawn), the Potency in assay [1] is 2 µM (active). Moreover, the Potency result in assay [2] was “inactive”.
